Hits are enriched below; roughly 2.8% of the tested compounds scored in any of these assays.
SENP7 block = inhibitors of human SENP7 protease; recombinant SENP7, Z-RLRGG-aminoluciferin luminescence, 40 min; AID 434973; inhibition, % at 5 µM; 1.5% of 330,000 active;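 active means inhibition above about 50% at the single test dose, limit read from the data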;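 further: plate controls were DMSO with enzyme for no effect and no enzyme buffer wells for full effect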
Target sequence (Q9BQF6 706-1050 limits assumed): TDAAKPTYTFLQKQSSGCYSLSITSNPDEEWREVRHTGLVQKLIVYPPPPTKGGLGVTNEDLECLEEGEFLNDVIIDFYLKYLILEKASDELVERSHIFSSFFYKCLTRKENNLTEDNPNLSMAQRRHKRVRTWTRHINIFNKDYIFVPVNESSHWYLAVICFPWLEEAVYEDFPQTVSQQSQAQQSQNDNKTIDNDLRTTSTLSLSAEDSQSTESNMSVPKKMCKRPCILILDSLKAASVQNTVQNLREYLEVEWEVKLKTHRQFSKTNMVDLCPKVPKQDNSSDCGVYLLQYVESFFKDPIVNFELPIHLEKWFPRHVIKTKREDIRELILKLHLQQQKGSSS
HSP90 inh = inhibitors of HSP90 luciferase refolding in rabbit reticulocyte lysate; luciferase refolding luminescence, 3 h; inhibition, % at 5.6 µM; 0.91% of 290,000 active; AID 1789;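 active means inhibition above the screen-wide mean plus 3 SD, computed separately per campaign, cut at about 16% in these data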;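 further: 0% = DMSO wells and 100% = 60 µM geldanamycin wells; inhibitors lower the luminescence because luciferase stays unfolded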
SENP6 block = inhibitors of human SENP6 protease | Q9GZR1 | Recombinant SENP6 catalytic domain, aminoluciferin luminescence | inhibition, % at 10 µM | 1.8% of 330,000 active;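 active means inhibition above about 50% at the single tested dose, limit read from the data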;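 further: plate controls were DMSO wells with enzyme for no effect and DMSO wells lacking enzyme for full effect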
SENP8 block-1 = inhibitors of human SENP8 protease | Q96LD8 | 0.64% of 360,000 active | inhibition, % at 20 µM | recombinant SENP8, Nedd8 substrate fluorescence | AID 602440; in the data active means inhibition mostly above about 40%, no sharp cut-off; inactive means mostly below about 27%
Target sequence (Q96LD8 whole entry, looked up): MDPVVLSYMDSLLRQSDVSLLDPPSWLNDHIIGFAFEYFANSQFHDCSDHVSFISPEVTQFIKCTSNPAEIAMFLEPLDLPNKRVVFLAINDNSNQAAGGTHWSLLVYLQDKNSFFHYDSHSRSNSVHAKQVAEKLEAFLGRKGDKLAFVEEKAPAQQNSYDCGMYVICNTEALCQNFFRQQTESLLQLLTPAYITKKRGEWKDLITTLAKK
SENP8 block-2 = SENP8 protease inhibition; 1.2% of 330,000 active; purified SENP8, Z-RLRGG-aminoluciferin cleavage, luminescence; inhibition, % at 10 µM; in the data active means inhibition above about 50%
SENP8 conf = confirmation of human SENP8 protease inhibitors | shares compounds with SENP7 block | Recombinant SENP8, Z-RLRGG-aminoluciferin luminescence, 60 min | inhibition, % at 12.5 µM | 40% of 6,200 active;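 active means mean inhibition across replicates above about 50%, limit read from the data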
SENP6 conf = confirmation of human SENP6 protease inhibitors. shares compounds with SENP7 block. recombinant SENP6, Z-RLRGG-aminoluciferin luminescence. 58% of 6,200 active. inhibition, % at 12.5 µM
SENP7 confirm = human SENP7 inhibition, confirmed; inhibition, % at 12.5 µM; 69% of 6,200 active; recombinant SENP7, Z-RLRGG-aminoluciferin luminescence, 40 min; shares compounds with SENP7 block
Casp3 select = selectivity test for SENP inhibitors: human caspase-3 inhibition. shares compounds with SENP7 block. inhibition, % at 12.5 µM. purified caspase-3, Z-DEVD-aminoluciferin luminescence, 60 min. 60% of 6,200 active;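 active means mean inhibition above about 50%, limit read from the data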;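 further: plate controls were enzyme with DMSO for no effect and wells without caspase-3 for full effect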
Luc interf = luminescence interference (SENP counter-screen); shares compounds with SENP7 block; Pre-incubated SENP8/Z-RLRGG-aminoluciferin, luciferase luminescence interference; inhibition, % at 12.5 µM; 39% of 6,200 active; AID 488919;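 active means mean inhibition above about 50% when retested at one dose, limit read from the data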;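 further: plate controls were DMSO wells with completed reaction for no effect and substrate without enzyme for full effect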
Numbers without * were called inactive.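 How the source made its calls, unless noted: active means mean inhibition above about 50% in the one-dose retest (limit read from the data); inactive means the rest.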

O=C(Nc1ccon1)c1cc2c(s1)CCCC2 was read as SENP7 block 93*, HSP90 inh 3, SENP6 block 89*, SENP8 block-1 10, SENP8 block-2 84*, SENP8 conf 8, SENP6 conf 90*, SENP7 confirm 100*, Casp3 select 92* and Luc interf 63*.
Screening O=C(Nc1ccc(Br)cn1)c1cccc(C(=O)Nc2ccc(Br)cn2)c1 returned SENP7 block -12, HSP90 inh 10, SENP6 block 5, SENP8 block-1 10 and SENP8 block-2 -7.
For COc1cccc(Cl)c1NC(=O)N1CCN(c2ccnc3cc(Cl)ccc23)CC1 the results were SENP7 block -12, HSP90 inh -2, SENP6 block -12, SENP8 block-1 -58 and SENP8 block-2 -12.
`C=CCOc1ccccc1CN1CCCCCC1` gave SENP7 block 9, HSP90 inh -4, SENP6 block -25, SENP8 block-1 14 and SENP8 block-2 -5.
`CCOC(=O)c1ccc(N/C=C/C(=O)c2ccco2)cc1` gave SENP7 block -6, HSP90 inh 5, SENP6 block 85*, SENP8 block-1 -275, SENP8 block-2 83*, SENP8 conf 69*, SENP6 conf 71*, SENP7 confirm 85*, Casp3 select 88* and Luc interf 30.
`CC(=O)c1sc(NC(=O)c2c(F)cccc2F)nc1C` gave SENP7 block 2, HSP90 inh 2, SENP6 block -12, SENP8 block-1 8 and SENP8 block-2 -8.
For CN(C)c1ccc(C(=O)/C=C/c2ccccc2)cc1 the results were SENP7 block 79*, HSP90 inh 2, SENP6 block 84*, SENP8 block-1 9, SENP8 block-2 63*, SENP8 conf 27, SENP6 conf 17, SENP7 confirm 56*, Casp3 select 30 and Luc interf 45.
O=C(NCCc1c[nH]c2ccccc12)c1c(Cl)nc2sccn12 was read as SENP7 block 1, HSP90 inh -1, SENP6 block 14, SENP8 block-1 5 and SENP8 block-2 -2.
CCCC(=O)Nc1ccc(-c2nc3cc(C)ccc3o2)cc1 was read as SENP7 block 71*, HSP90 inh 5, SENP6 block 71*, SENP8 block-1 -500, SENP8 block-2 48, SENP8 conf 42, SENP6 conf 50*, SENP7 confirm 74*, Casp3 select 28 and Luc interf 18.
`O=C(Nc1cccc(Cl)c1)c1cccc(Oc2ccc([N+](=O)[O-])cc2Cl)c1` gave SENP7 block -13, HSP90 inh 1, SENP6 block -13, SENP8 block-1 -3 and SENP8 block-2 -13.
Screening Cc1ccc(S(=O)(=O)/N=C(/NNC(=O)c2cccc(Cl)c2)c2ccccc2)cc1 returned SENP7 block 68*, HSP90 inh 3, SENP6 block 78*, SENP8 block-1 10, SENP8 block-2 49, SENP8 conf 14, SENP6 conf 25, SENP7 confirm 63*, Casp3 select 43 and Luc interf 45.
O=C(NCCSc1ccccc1)c1ccccc1 was read as SENP7 block 26, HSP90 inh 6, SENP6 block 45, SENP8 block-1 13 and SENP8 block-2 -8.
For O=C(COc1ccc2c(c1)CCC2)NCc1ccccc1 the results were SENP7 block -7, HSP90 inh -9, SENP6 block 5, SENP8 block-1 11 and SENP8 block-2 -3.
`CC(C)(C)c1cc(C(=O)N/N=C/c2ccc(-c3ccccc3[N+](=O)[O-])o2)n[nH]1` gave SENP7 block 22, HSP90 inh 13, SENP6 block 52*, SENP8 block-1 30, SENP8 block-2 43, SENP8 conf -6, SENP6 conf 3, SENP7 confirm -6, Casp3 select -12 and Luc interf -6.
Screening Cc1ccc(Nc2nc(-c3cccs3)cs2)nc1 returned SENP7 block 43, HSP90 inh 17*, SENP6 block 93*, SENP8 block-1 -57, SENP8 block-2 91*, SENP8 conf -3, SENP6 conf 98*, SENP7 confirm 102*, Casp3 select 85* and Luc interf 68*.
Cc1cccc(/C(N)=N/OC(=O)c2cccc3ccccc23)c1 was read as SENP7 block 87*, HSP90 inh 1, SENP6 block 87*, SENP8 block-1 -132, SENP8 block-2 76*, SENP8 conf 86*, SENP6 conf 85*, SENP7 confirm 96*, Casp3 select 72* and Luc interf 82*.
Cc1ccc(-c2nc3ccccc3n2C)o1 was read as SENP7 block 83*, HSP90 inh 8, SENP6 block 70*, SENP8 block-1 -151, SENP8 block-2 79*, SENP8 conf 91*, SENP6 conf 91*, SENP7 confirm 98*, Casp3 select 95* and Luc interf 90*.
CCCNC(=O)CCn1c(=S)oc2ccccc21 was read as SENP7 block -1, HSP90 inh -2, SENP6 block 58*, SENP8 block-1 8, SENP8 block-2 -7, SENP8 conf 0, SENP6 conf -2, SENP7 confirm 7, Casp3 select 6 and Luc interf 0.
For CC(C)Oc1ccc(C(CC(=O)O)NC(=O)C(Sc2ccccc2)c2ccccc2)cc1 (stereo unspecified) the results were SENP7 block 5, HSP90 inh 0, SENP6 block 1, SENP8 block-1 10 and SENP8 block-2 -5.
For Cc1ccccc1-c1noc(-c2ccc(O)cc2)n1 the results were SENP7 block 101*, HSP90 inh -5, SENP6 block 98*, SENP8 block-1 17, SENP8 block-2 99*, SENP8 conf 99*, SENP6 conf 100*, SENP7 confirm 102*, Casp3 select 98* and Luc interf 97*.
CC(=O)c1cccc(NC(=O)NC(C)c2ccc3c(c2)OCO3)c1 (stereo unspecified) was read as SENP7 block 1, HSP90 inh 2, SENP6 block -11, SENP8 block-1 0 and SENP8 block-2 3.
Screening COC(=O)CSc1nnc(CNC(=O)c2ccccc2F)n1-c1ccccc1 returned SENP7 block 6, HSP90 inh 4, SENP6 block -2, SENP8 block-1 6 and SENP8 block-2 3.
Screening Cc1c(C(=O)O)cnc2c([N+](=O)[O-])cnn12 returned SENP7 block -3, HSP90 inh 2, SENP6 block 16, SENP8 block-1 16 and SENP8 block-2 -6.

Screening results (PubChem)
